# From PubChem
# Only some compounds are listed: those with a hit (about 4.7% of all), similar ones and a draw of the others.
# D1 antagonist: antagonists of human D1 dopamine receptor; P21728; HEK293 TREx D1 cells, calcium flux, dopamine EC80; active compounds read low; activity change, negative = inhibition, % at 10 µM; actives 3.2% (n = 360,000); in the data active means activity change below about -30%; further: on the % scale 0 is the no-effect control and ±100 the full control effect
# Target sequence (P21728 whole entry, looked up): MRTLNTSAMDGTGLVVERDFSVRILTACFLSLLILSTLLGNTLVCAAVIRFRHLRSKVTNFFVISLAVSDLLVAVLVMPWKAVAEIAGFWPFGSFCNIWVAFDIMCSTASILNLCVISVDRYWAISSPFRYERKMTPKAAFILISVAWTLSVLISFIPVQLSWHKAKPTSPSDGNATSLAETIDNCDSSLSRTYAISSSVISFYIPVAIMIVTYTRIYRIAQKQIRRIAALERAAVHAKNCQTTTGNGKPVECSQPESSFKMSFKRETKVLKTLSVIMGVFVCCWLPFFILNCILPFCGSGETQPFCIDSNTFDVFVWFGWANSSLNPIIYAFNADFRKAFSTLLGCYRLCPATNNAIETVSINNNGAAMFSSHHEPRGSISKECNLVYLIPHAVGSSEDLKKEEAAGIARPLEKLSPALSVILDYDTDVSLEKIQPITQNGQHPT
#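 HEK293 T-REx cells expressing inducible, force-coupled D1 receptor; no-wash Ca dye, 30–90 min RT. Cmpd → 180 s read at 1 Hz → EC80 DA → 180 s read.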
# TRHR agonist: activates the human TRH receptor. TRHR cells, calcium flux fluo-8, FDSS agonist mode. actives 0.18% (n = 360,000). P34981. AID 493084. activation, % at 2 µM; further: 0% is about no effect
#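 TRHR-expressing cells, plated overnight in medium with 10% serum, were loaded with fluo-8 calcium dye at room temperature. After a 10 s baseline, library compound was pin-added and calcium release was recorded kinetically (ex 480/em 530) as agonist response.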
# D1 potentiator: human D1 dopamine receptor positive modulation; HEK293 TREx D1 cells, calcium flux, dopamine EC20 potentiation; potentiation, % at 10 µM; actives 0.036% (n = 360,000); AID 504651; in the data active means potentiation above about 30%; further: 0% is about no effect
# D1 agonist: agonists of human D1 dopamine receptor; P21728; AID 504660; activation, % at 2 µM; HEK293 T-REx D1 cells, calcium flux, agonist mode; actives 1% (n = 360,000); further: 0% is about no effect
#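 Inducible HEK293 T-REx D1 cells, force-coupled to calcium signalling, were plated at 4000 cells/well with tetracycline and held overnight at 30 C. After no-wash calcium dye loading, compound-evoked calcium rise over 180 s flagged agonists.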
# TRHR PAM: TRH receptor (human) allosteric enhancement; P34981; TRHR cells, fluo-8 calcium fluorescence, EC20 TRH enhancement; enhancement, % at 2 µM; actives 0.66% (n = 360,000); AID 493056; in the data active means enhancement above about 30%; further: 0% is about no effect
#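 Enhancer read-out: after compound pinning and an initial kinetic agonist-mode read, an EC20 of TRH (10 nM final) was injected and fluo-8 calcium signal (Ex 480/Em 530) followed at 1 s/cycle for 100 cycles in TRHR-expressing cells.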
# * = called active by the depositor; / = no result given; ! = not confirmed by another sample. Unless noted, no stated cut-off is given here; in the data, active means activation above about 30%; inactive means the rest.
SMILES,D1 antagonist,TRHR agonist,D1 potentiator,D1 agonist,TRHR PAM
Cn1cc([N+](=O)[O-])cc1-c1nc2ccccc2n1C,-33.7*,-0.5,-3.0,2.8,5.3
O=C(CN1CCN(C(=O)C2CCCO2)CC1)Nc1ccc(Cl)cc1 (stereo unspecified),-30.4*,0.2,4.5,-0.6,-3.2
CC(C)(C)c1ccc(C(=O)N2CCN(C(=O)c3ccco3)CC2)cc1,-30.1*,0.9,-2.8,5.1,-3.2
CC(C)N(C(=O)CN1CCC(c2nc3ccccc3[nH]2)CC1)C(C)C,-15.3,0.4,-0.8,2.7,-1.9
COc1cccc(-n2ccnc2SCC(=O)Nc2ccccc2F)c1,-36.5*,-3.0,-4.7,3.2,-3.1
Cc1ccc(Cn2c(CNS(=O)(=O)c3c(C)cc(C)cc3C)nc3cccnc32)cc1,10.1,0.2,0.2,1.3,3.6
COc1cc(C)nc(N(Cc2ccccc2)S(=O)(=O)c2ccccc2)n1,-3.4,-0.2,-7.8,2.7,-2.6
CCC(=O)N1CCc2cc(Br)cc(S(=O)(=O)N3CCC(C(=O)NC(C)C)CC3)c21,12.4,-1.7,/,2.6,20.6
Cc1c(C(=O)N2CCCC2)oc2c1-c1nn(CC(=O)NCCCN3CCCCC3)cc1CC2,-31.4*,0.1,3.7,2.7,1.1
CC1(C)CC(=O)C=C(NCCN2CCN(C(=S)NC3CCCCC3)CC2)C1,14.9,0.5,5.2,1.5,4.2
COc1ccccc1NC(=O)CN1CCN(C(=O)C2CCCO2)CC1 (stereo unspecified),-22.5,-0.3,1.3,2.9,31.6*
Cn1cc(/C=C(\C#N)C(=O)Nc2ncc(Cc3cccc(Cl)c3)s2)c2ccccc21,-10.5,9.8,-10.1,25.1,-2.1
Cc1nnc(SCC(=O)Nc2ccc(F)cc2F)n(N)c1=O,-4.1,-0.7,-9.5,0.4,7.3
O=C1COc2ccc(S(=O)(=O)N3CCN(c4ccccc4)CC3)cc2N1,2.6,0.2,-6.2,3.2,1.5
CN1C(=O)c2cccc(NCCCN3C(=O)c4ccccc4C3=O)c2C1=O,-4.6,2.1,1.1,4.4,0.4
COc1ccc(NC(=O)Cn2c(SCc3ccc(C)cc3)nc3cccnc32)cc1OC,-10.5,-0.2,-0.7,1.7,-1.3
COc1ccc(NC(=O)Nc2ccc3c(c2)CCC3)c(OC)c1,/,-0.5,-3.8,-2.2,0.2
COc1ccc(CCn2c(=O)c3cccnc3n(CC(=O)Nc3ccc(C)c(F)c3)c2=O)cc1OC,-14.4,0.9,-4.4,0.7,-8.2
Cc1ccnc(NC(c2cc(C)ccc2O)c2ccc3cccnc3c2O)c1 (stereo unspecified),-49.7*,-1.1,-2.0,0.3,-1.1
C/C(=N\NC(=O)c1ccc(Cl)c(Cl)c1)c1ccccn1,-38.0*,0.1,-1.8,4.3,-1.6
CS(=O)(=O)NCCNc1ncc(C(F)(F)F)cc1Cl,-31.8*,-0.2,-0.1,0.5,-2.8
CCOC(=O)CN1CCC(c2cc(-c3ccc(Cl)cc3)n[nH]2)CC1,-23.0,2.7,-6.0,13.0,-1.6
OC(CN1CCCCC1)Cn1c2ccc(Cl)cc2c2cc(Cl)ccc21 (stereo unspecified),13.0,5.0,-4.2,35.4*,7.1
O=C(C1CCCO1)N1CCN(S(=O)(=O)c2ccc(Cl)cc2)CC1 (stereo unspecified),-47.1*,0.1,-8.8,2.9,0.0
COc1cc2c(c(OCC(=O)NC(C)C)c1)C(=O)O[C@@H](C)CCCC(=O)CCCCC2,-33.1*,0.8,-7.1,0.5,0.3
SMILES,D1 antagonist,TRHR agonist,D1 potentiator,D1 agonist,TRHR PAM
Cc1ccc(-c2nnc(SCC(=O)NC3CC3)o2)cc1,-9.7,0.0,-6.4,1.7,-1.9
Cc1ccc(Cl)cc1N1CCN(C(=O)c2cnc(N3CCOCC3)c3ccccc23)CC1,16.1,0.3,0.0,0.7,3.7
COc1cccc(-c2ccc(NC(=O)C3CCCN(CCCn4nc(C)cc4C)C3)cc2)c1 (stereo unspecified),-20.9,0.1,-6.7,41.5*,-3.1
C#CC[N+](C)(C)CCCCCCCCCC,-2.4,0.7,-0.8,0.3,5.2
Cc1ccc(NC2=C(Cl)C(=O)c3ccccc3C2=O)cc1,-58.0*,-0.4,-7.8,10.5,-10.7
COc1ccc(N2CCN(c3nc4ccccc4n4c(C)nnc34)CC2)cc1,-76.2*,-0.2,-5.2,-0.1,0.4
CC(=O)c1ccc(NC(=O)Cn2cc(S(=O)(=O)Cc3cccc(Cl)c3)c3ccccc32)cc1,-11.2,-0.9,-2.2,6.4,0.3
O=S(=O)(c1cc(F)ccc1F)N1CCN(c2ccccn2)CC1,-51.9*,-0.2,-0.2,0.1,5.7
CCOC(=O)C1CCN(C(=O)COc2ccc(S(=O)(=O)N3CCOCC3)cc2C)CC1,2.9,-0.3,-5.4,0.6,-3.5
Cc1ccc(S(=O)(=O)N2c3ccccc3OCC2C(C)(C)C)cc1 (stereo unspecified),-0.1,-0.1,-6.0,0.8,-5.8
COc1ccccc1C(CCNS(=O)(=O)c1ccc(C)cc1)c1ccco1 (stereo unspecified),21.4,-0.4,-4.3,42.3*,9.5
CC(C)c1nn2c(=O)cc(COC(=O)c3ccc(NC(=O)CCc4ccccc4)cc3)nc2s1,-17.9,0.8,-0.3,3.7,5.4
Cn1c(=O)c(Nc2ccc(Cl)cc2)c2c3c(cccc31)C(=O)c1ccccc1-2,3.9,16.7,7.4,78.2*,-0.1
Cc1ccc2c(c1)-c1c(cnc3cc(-c4ccc(Cl)cc4)nn13)CO2,5.6,-0.3,-3.6,-1.2,7.7
COc1ccc(-c2cc(C(=O)N3CC4(C)CC3CC(C)(C)C4)no2)cc1 (stereo unspecified),-32.7*,0.7,-6.8,0.8,2.3
O=c1c2cc3c(cc2[nH]c(=S)n1CCN1CCOCC1)OCO3,-49.6*,0.0,-3.0,0.9,-6.3
CCOC(=O)[C@H]1[C@H]2COc3cc(OC)ccc3[C@@H]2N2C(=O)c3cc(F)ccc3NC(=O)[C@@]12C,11.0,0.1,-8.0,0.0,8.5
Cc1ccc(C(=O)N2CCc3cc(CNC(=O)CSc4ccccc4)ccc32)cc1,0.5,-0.4,-0.5,2.0,-3.3
CCOC(=O)c1ccc(NC(=S)N(CCCN2CCCC(C)C2)Cc2ccco2)cc1 (stereo unspecified),-38.6*,2.2,-5.2,26.3,-8.9
O=c1cc(CN2CCN(C/C=C/c3ccccc3)CC2)c2cc(O)ccc2o1,-32.5*,0.9,3.0,11.3,2.5
CC(=O)CC1(O)C(=O)N(Cc2ccccc2)c2ccccc21 (stereo unspecified),-85.1*,0.2,-12.7,2.3,-20.5
N#Cc1c(C(F)(F)F)cc(-c2cccs2)nc1SCC(=O)Nc1cccc(Cl)c1,14.2,28.1,-4.2,47.2*,13.5
COc1ccccc1N=Nc1[nH]c2ccc(C)cc2c1O,-8.3,0.0,-5.2,0.8,34.1*
CC(Sc1ccccc1)C(=O)NCC1COc2ccccc2O1 (stereo unspecified),0.4,0.2,-7.3,1.5,-4.3
COc1ccc(Cn2c(CCC(=O)Nc3ccccc3)nc3cccnc32)cc1,9.5,-0.8,-5.9,0.8,-2.7
CCOc1ccccc1N/C(=C(/C(Cl)=C(Cl)Cl)[N+](=O)[O-])n1cncn1,-38.7*,-0.1,-10.8,1.1,-1.8
CC(CC(=O)N1CCN(c2ccccc2)CC1)S(=O)(=O)c1ccc2c(c1)NC(=O)CO2 (stereo unspecified),-48.1*,-0.1,-2.4,7.4,1.1
CC1CCN(C(=O)Cn2c(=O)n(CCCC(=O)NCc3ccco3)c(=O)c3sccc32)CC1,2.4,-0.8,-2.4,2.2,-7.8
Cc1cccc(C)c1NC(=O)NCCCN1CCN(c2ccccc2)CC1,-36.4*,-0.1,-11.9,0.6,8.2
CSc1ncccc1C(=O)Nc1ccc(OC(F)(F)F)cc1,-5.6,-0.7,-6.8,0.9,-3.6
